From the supplement of paper PMC9177965
Several values for one entry are separate records, joined by “and”; a condition that tells them apart may be missing. Equal entries are not always repeated.

Legend:
[1] = test system: HT29 RNF43 G659fs (RNF43 659mut, CRISPR-edited); experiment: cell viability activity relative to DMSO (negative = inhibition); higher = more viable cells (less growth inhibition); conditions: 5 µM; 96 h
Method: (§1)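 Broad Repurposing Library primary screen at a single dose of 5 uM. HT29 sg-Ctrl and HT29 RNF43 G659fs CRISPR-edited isogenic cells were seeded at 2500 cells/well in 384-well plates in duplicate and treated for 96 h. Viability was read by CellTiter-Glo and reported as % activity relative to DMSO, with MG132 as the positive control (negative = growth inhibition).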

[2] = test system: HT29 sg-Ctrl (RNF43 wildtype); experiment: as above; conditions: 5 µM; 96 h
Method: as §1

Question: Which results are given for `COc1cc(OCc2cccc(-c3ccccc3)c2C)cc(OC)c1CN1CCCC[C@H]1C(=O)O`?
Answer: cell viability activity [1]: -24.2%; cell viability activity [2]: -3.46%

Question: How did the cell viability activity [1] turn out when `CC1(C)CC[C@]2(C(=O)O)CC[C@]3(C)[C@H](C(=O)C=C4[C@@]5(C)C=C(C#N)C(=O)C(C)(C)[C@@H]5CC[C@]43C)[C@@H]2C1` was run?
Answer: -88.2%

Question: And the cell viability activity [2]?
Answer: -82.9%

Question: For `COC(=O)Nc1nc2cc(C(=O)c3ccc(F)cc3)ccc2[nH]1`, which cell viability activity [1] is on record?
Answer: -46.6%

Question: What about the cell viability activity [2] of the same molecule?
Answer: -51.2%

Question: For `Cc1ccc(C(=O)Nc2ccc(CN3CCN(C)CC3)c(C(F)(F)F)c2)cc1C#Cc1cnc2cccnn12`, which cell viability activity [1] is on record?
Answer: -86.7%

Question: What about the cell viability activity [2] of the same molecule?
Answer: -78.4%

Question: Which cell viability activity [1] does the source give for `OCCN1CCN(CCCN2c3ccccc3Sc3ccc(Cl)cc32)CC1` here?
Answer: -53.2%

Question: And the cell viability activity [2]?
Answer: -90.5%

Question: Which cell viability activity [1] does the source give for `CN(C)CCOc1ccc(-c2nc(-c3ccc4c(c3)CC/C4=N\O)c(-c3ccncc3)[nH]2)cc1` here?
Answer: -28.5%

Question: What about the cell viability activity [2] of the same molecule?
Answer: -37.9%

Question: For `COCCOc1ccc2c(c1)ncn2-c1ccc2cccc(N3CCC(N)CC3)c2n1`, which cell viability activity [1] is on record?
Answer: -93.4%

Question: And the cell viability activity [2]?
Answer: -94.6%

Question: Which cell viability activity [1] does the source give for `CN1CCN(CCCN2c3ccccc3Sc3ccc(C(F)(F)F)cc32)CC1` here?
Answer: -34.4%

Question: What about the cell viability activity [2] of the same molecule?
Answer: -18.8%

Question: Which cell viability activity [1] does the source give for `CC(=O)c1cnc2ccc(-c3cc(Cl)c(O)c(Cl)c3)nc2c1N[C@H]1CC[C@H](CN(C)C)CC1` here?
Answer: -89.2%

Question: And the cell viability activity [2]?
Answer: -91.1%

Question: Which results are given for `O=C(/C=C\n1cnc(-c2cc(C(F)(F)F)cc(C(F)(F)F)c2)n1)N1CC(F)(F)C1`?
Answer: cell viability activity [1]: -72.2%; cell viability activity [2]: -68%

Question: Which results are given for `CNC(=O)c1nn(C)c2c1C(C)(C)Cc1cnc(Nc3ccc(N4CCN(C)CC4)cc3)nc1-2`?
Answer: cell viability activity [1]: -66.2%; cell viability activity [2]: -74.1%

Question: `Cc1[nH]nc2ccc(-c3cncc(OC[C@@H](N)Cc4ccccc4)c3)cc12` was tested. Which cell viability activity [1] did it give?
Answer: -89.5%

Question: And the cell viability activity [2]?
Answer: -90.7%

Question: How did the cell viability activity [1] turn out when `N#Cc1ccc(Cn2cncc2CN2CCN(c3cccc(Cl)c3)C(=O)C2)cc1` was run?
Answer: -45.7%

Question: And the cell viability activity [2]?
Answer: -43.4%

Question: What does the source list for `CCN(CC)CCOc1ccc(Nc2ncc3cc(-c4c(Cl)cccc4Cl)c(=O)n(C)c3n2)cc1`?
Answer: cell viability activity [1]: -86.7%; cell viability activity [2]: -80.3%

Question: How did the cell viability activity [1] turn out when `COc1ccccc1S(=O)(=O)Nc1ccc2c(c1)CN(C)C(=O)N2` was run?
Answer: -56.4%

Question: And the cell viability activity [2]?
Answer: -63.5%

Question: Which cell viability activity [1] does the source give for `CC(=O)Nc1nc(C)c(-c2ccc(Cl)c(S(=O)(=O)NCCO)c2)s1` here?
Answer: -53.2%

Question: And the cell viability activity [2]?
Answer: -38.4%

Question: `CCN(CC)Cc1ccc2cc(COC(=O)Nc3ccc(C(=O)NO)cc3)ccc2c1` was tested. Which cell viability activity [1] did it give?
Answer: -91.4%

Question: And the cell viability activity [2]?
Answer: -84.2%

Question: For `CNc1nc(-c2ccc3c(N)n[nH]c3c2)cc(N2C[C@@H](C(=O)NC3CCCCC3)CC[C@H]2C)n1`, which cell viability activity [1] is on record?
Answer: -31.4%

Question: And the cell viability activity [2]?
Answer: -23%

Question: What does the source list for `COc1cccc2c1C(=O)c1c(O)c3c(c(O)c1C2=O)C[C@@](O)(C(=O)CO)C[C@@H]3O[C@H]1C[C@H](N)[C@H](O)[C@H](C)O1`?
Answer: cell viability activity [1]: -94% and -83.9%; cell viability activity [2]: -89.6% and -89.8% and -68.3%

Question: What does the source list for `CC(C)(C)CC(C)(C)c1ccc(OCCOCC[N+](C)(C)Cc2ccccc2)cc1`?
Answer: cell viability activity [1]: -98.5%; cell viability activity [2]: -97.2%

Question: What does the source list for `Cn1c(=O)n(-c2ccc(C(C)(C)C#N)cc2)c2c3cc(-c4cnc5ccccc5c4)ccc3ncc21`?
Answer: cell viability activity [1]: -56.8%; cell viability activity [2]: -44.1%

Question: How did the cell viability activity [1] turn out when `O=C1C(Cl)=C(NCCN2CCOCC2)C(=O)c2ncccc21` was run?
Answer: -46.3%

Question: And the cell viability activity [2]?
Answer: -94.7%

Question: `COC(=O)c1ccccc1-c1c2ccc(=N)cc-2oc2cc(N)ccc12` was tested. Which cell viability activity [1] did it give?
Answer: -44.3%

Question: And the cell viability activity [2]?
Answer: -37.4%

Question: `Cc1cc(Nc2nc(N[C@@H](C)c3ncc(F)cn3)ncc2Cl)[nH]n1` was tested. Which cell viability activity [1] did it give?
Answer: -32.8%

Question: And the cell viability activity [2]?
Answer: -31.6%

Question: How did the cell viability activity [1] turn out when `Cc1cc(C(=O)NOCCO)c(Nc2ccc(I)cc2F)n(C)c1=O` was run?
Answer: -83.4%

Question: And the cell viability activity [2]?
Answer: -88.5%

Question: Which results are given for `Nc1nc(Nc2ccc3c(c2)CCC(N2CCCC2)CC3)nn1-c1cc2c(nn1)-c1ccccc1CCC2` (stereo not given)?
Answer: cell viability activity [1]: -28.9%; cell viability activity [2]: -31.9%

Question: What does the source list for `CCCCCCCC/C=C/CCCCCCCC(=O)OC[C@H]1O[C@@H](n2ccc(N)nc2=O)C(F)(F)[C@@H]1O`?
Answer: cell viability activity [1]: -42%; cell viability activity [2]: -51.8%

Question: How did the cell viability activity [1] turn out when `Nc1cc(C(F)(F)F)c(-c2cc(N3CCOCC3)nc(N3CCOCC3)n2)cn1` was run?
Answer: -75.9%

Question: What about the cell viability activity [2] of the same molecule?
Answer: -60.1%

Question: For `Cc1cc(C2CCCCC2)n(O)c(=O)c1`, which cell viability activity [1] is on record?
Answer: -85.1%

Question: And the cell viability activity [2]?
Answer: -83.4%

Question: Which results are given for `CC(C)OC(=O)OCOP(=O)(CO[C@H](C)Cn1cnc2c(N)ncnc21)OCOC(=O)OC(C)C`?
Answer: cell viability activity [1]: -26.8%; cell viability activity [2]: -48.3%

Question: For `CCS(=O)(=O)Nc1ccc2[nH]c(O)c(C(=Nc3ccc(CN4CCCCC4)cc3)c3ccccc3)c2c1`, which cell viability activity [1] is on record?
Answer: -77.1%

Question: What about the cell viability activity [2] of the same molecule?
Answer: -75.4%

Question: How did the cell viability activity [1] turn out when `Cn1cc(-c2ccc(S(=O)(=O)n3ccc(/C=C/C(=O)Nc4ccccc4N)c3)cc2)cn1` was run?
Answer: -62.6%

Question: What about the cell viability activity [2] of the same molecule?
Answer: -63.3%

Question: Which results are given for `OCCNCCCOc1cccc(Cl)c1Cl`?
Answer: cell viability activity [1]: -45.4%; cell viability activity [2]: -43.2%

Question: `Cn1c(Nc2ccc(C(F)(F)F)cc2)nc2cc(Oc3ccnc(-c4ncc(C(F)(F)F)[nH]4)c3)ccc21` was tested. Which cell viability activity [1] did it give?
Answer: -82%

Question: What about the cell viability activity [2] of the same molecule?
Answer: -67.4%

Question: `COc1cc(C(=O)NC2CCN(C)CC2)c(F)cc1Nc1ncc2c(n1)N(C1CCCC1)CC(F)(F)C(=O)N2C` was tested. Which cell viability activity [1] did it give?
Answer: -65.9%

Question: And the cell viability activity [2]?
Answer: -68.1%
